Laboratory results taken from ChEMBL document CHEMBL3988442, “University of Dundee, Small-Polar-MMV Screening Library” (2021).
About 13,000 (27%) of roughly 48,000 compounds showed an effect of 50% or more. This is one part of the list.

These compounds were tested on Wolbachia pipientis (assay: Anti-Wolbachia Cell-Based Screen). Conditions: 5 µM.
Type: functional
Design: scale not given: in the data most compounds retested in dose-response had high values

SMILES	Percent Effect [%]
O=S(=O)(C1CC1)N1CCOCC2(CN(c3ncccn3)CCO2)C1 (stereo not given)	-5.762
Clc1ccc(OCCN2CCN(CCn3cncn3)CC2)cc1	-7.454
CC(C)NS(=O)(=O)c1ccccc1CNCc1cccc(O)c1	-3.142
N#CCCN(CC(=O)Nc1ccc(Br)cc1Cl)Cc1cccnc1	-15.5
CC(C)c1nc(CN2CCC(CO)CC2)cs1	-12.85
Cn1cccc1C(=O)N1C[C@H]2CN(CC3CC3)C(=O)[C@H]2C1	-15.38
CCN1CCN(C(=O)NCc2cc[nH]n2)CC1	108.7
CC(C)OCC(=O)N1CCC(c2ncncc2-c2ccnc(N)c2)C1 (stereo not given)	123.4
CC(C)c1cc(N2CCSCC2)n2nccc2n1	-0.2231
C=C(C)COc1cccc(CN(C)C(C)c2nccs2)c1 (stereo not given)	12.61
Cc1nc(-n2cnnc2)ccc1-c1cccc2c1CCNC2	-4.509
CC(=O)C(C)CC(=O)N(Cc1cccc(C)c1)C(C)C (stereo not given)	-23.01
CC(=O)N1CCN(Cc2ccco2)CC2(CC(=O)N(C)C2)C1.O=C(O)C(F)(F)F (stereo not given)	97.89
NC(=O)N1CCCN(C2CCc3ccc(F)cc32)CC1 (stereo not given)	-19.72
CS(=O)(=O)N1CCCC12CCCN(C(=O)c1cc(F)cc(F)c1)C2 (stereo not given)	3.882
Cc1nc(C)n(CC2CN(CCc3ccncc3)CCO2)n1 (stereo not given)	-6.873
FC(F)(F)CCc1ccnc(NCc2csc(N3CCOCC3)n2)n1	9.156
Cc1cccc(Nc2cc(C3CCCN(CC(N)=O)C3)ccn2)n1.O=CO.O=CO (stereo not given)	109.2
CCc1csc(C2CCCN(C(=O)c3ccc4[nH]nnc4c3)C2)n1 (stereo not given)	100.2
CN(CCc1ccccc1)Cc1nc(-c2cnccn2)no1	-27.95

SMILES	Percent Effect [%]
Cc1ccc(NC2CCN(C(=O)c3ccc(F)c(C)c3)CC2)nn1	89.48
O=C1CC(C(=O)Nc2nnc(-c3cccs3)[nH]2)c2ccccc2N1 (stereo not given)	-3.979
Cn1cc(CN(CC2(O)CCNC2)C2CCCCC2)cn1 (stereo not given)	118.9
CN(C)Cc1nn(C)c2c1CN(C(=O)c1ccc[nH]1)C2.O=C(O)C(F)(F)F	-9.086
OCC1(CC2CC2)CCCN(Cc2cnc(N3CCOCC3)nc2)C1 (stereo not given)	1.203
CCN1CCn2c(C)cnc2C12CCN(C(=O)N(C)C)CC2.O=C(O)C(F)(F)F.O=C(O)C(F)(F)F	107
COCCc1noc(C2CCN(C(=O)Nc3cccs3)CC2)n1	-7.09
CCc1cccc(OC2CN(C(=O)[C@@H](N)[C@@H](C)O)C2)c1	-4.168
CN(C)CCN(Cc1ccc(C(F)(F)F)cc1)C(=O)c1cc[nH]n1	-18.8
O=C(CCc1nc(-c2cccnc2)no1)N(CC1CCOC1)C1CC1 (stereo not given)	-0.4889
Cn1ccnc1C(=O)N[C@@H]1CN(Cc2cccs2)[C@@H]2CCCO[C@@H]21.O=C(O)C(F)(F)F	-0.1124
Cc1nn(C)c(N(C)C)c1CNCc1cccc(CN(C)C)c1.Cl	9.174
O=C(c1ccc2[nH]cnc2c1)N1CCC(Oc2cccnc2)CC1	-0.01073
CC(CCNC(=O)NCCc1ccncc1)c1ccccc1 (stereo not given)	4.177
CCN(C(=O)c1nc2c(s1)CCCN2C(C)=O)C(C)C	127.1
CCC(C)c1csc(NC(=O)Cc2csc(-c3nnc[nH]3)n2)n1 (stereo not given)	-13.2
CCOC(=O)COc1ccc(C(C)=O)c(O)c1	95.41
CCN(C(=O)NCCc1cccc(F)c1F)C(C)CS(C)(=O)=O (stereo not given)	8.569
COc1ccc(C)cc1C(C)NC(=O)NCCCn1cncn1 (stereo not given)	6.959
CC(C)CN(Cc1cnn(C)c1)C(=O)C1COc2ccccc2C1 (stereo not given)	-20.05
